Measured values as given in PubChem BioAssay (NCI).
Compounds without any hit were thinned out: in the full panel of roughly 79,000, 15% have a hit. No stated cut-off is given here; in the data, active means growth inhibition above about 70%; inactive means the rest.

Key:
[1] = NCI Yeast Anticancer Drug Screen. Data for the rad50 strain (AID 155);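 further: 0% = growth of vehicle-only cultures of the same strain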; conditions: S. cerevisiae rad50 strain growth inhibition; at 50.0 µM; active compounds read high
Procedure, shortened: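 Compounds were tested on a yeast strain with an engineered DNA damage repair alteration; the reported value is growth inhibition normalised to vehicle treatment.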

[2] = NCI Yeast Anticancer Drug Screen. Data for the mec2-1 strain (AID 157); conditions: S. cerevisiae mec2-1 strain, at 50.0 µM, active compounds read high
Procedure, shortened: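 Readout is yeast growth inhibition, normalised to vehicle-treated controls, in the mec2-1 strain exposed to compound.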

[3] = NCI Yeast Anticancer Drug Screen. Data for the sgs1 mgt1 strain (AID 161);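 further: 0% = growth of cultures given vehicle only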; conditions: S. cerevisiae sgs1 mgt1 strain, at 50.0 µM, active compounds read high
Procedure, shortened: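 Growth of a repair-deficient yeast mutant was monitored after compound treatment and expressed as inhibition relative to vehicle-treated cultures.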

[4] = NCI Yeast Anticancer Drug Screen. Data for the cln2 rad14 strain (AID 165);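 further: 0% = growth equal to vehicle treated cultures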; conditions: S. cerevisiae cln2 rad14 strain, at 50.0 µM, active compounds read high
Procedure, shortened: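 Relative to vehicle controls, growth inhibition of compound-treated cln2 rad14 yeast was recorded.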

[5] = NCI Yeast Anticancer Drug Screen. Data for the bub3 strain (AID 167); conditions: S. cerevisiae bub3 mutant strain, at 50.0 µM, active compounds read high
Procedure, shortened: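 Growth of a checkpoint-deficient yeast mutant is measured after compound exposure. Values represent inhibition relative to vehicle.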

[6] = NCI Yeast Anticancer Drug Screen. Data for the mlh1 rad18 strain (AID 175); conditions: S. cerevisiae mlh1 rad18 strain growth inhibition; at 50.0 µM; active compounds read high
Procedure, shortened: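 Test agents were incubated with a yeast strain of defined genotype (DNA damage repair defect). Inhibition of growth was derived by comparison with vehicle-exposed cultures.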

Measured: growth inhibition

CCOC(=O)c1c(N)sc2c1C(C(=O)OCC)CCC2 (stereo not drawn)
inactive: [1] -28.3% | [2] -10.7% | [3] 3.95% | [4] -24.1% | [5] 19.4% | [6] -11.7%

c1ccc(-c2ccc(C(=C(c3ccc(-c4ccccc4)cc3)c3ccc(-c4ccccc4)cc3)c3ccc(-c4ccccc4)cc3)cc2)cc1
inactive: [1] 1.1% | [2] -0.85% | [3] -9.9% | [4] -4.15% | [5] -4.7% | [6] -12.6%

O=C1CSC=C(c2ccccc2)O1
inactive: [1] 4.45% | [2] 4.4% | [3] -4.7% | [4] -40.8% | [5] -0.5% | [6] -19.4%
